HIF-2a inh = inhibitors of HIF-2a; 0.72% of 360,000 active; 786-0 RCC cells HIF-2a reporter, luciferase luminescence, overnight; inhibition, % at 18.8 µM;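 active = inhibition of the luminescence signal of 40% or more relative to plate controls, in a single-dose primary screen at 18.75 µM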
TROY NFkB inh = inhibitors of TROY-dependent NF-kB signaling | Q293 LMP1-TROYcd NF-kB luciferase reporter, 4 h | inhibition, % at 10 µM | 0.98% of 360,000 active | AID 1347056;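 active = compounds whose plate-normalised and pattern-corrected inhibition of the luciferase reporter signal at the single screening dose is 50% or more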
TWEAK-Fn14 inh = TWEAK-Fn14 signaling inhibition; TWEAK-stimulated Fn14 reporter cells, luciferase luminescence, 8 h; inhibition, % at 10 µM; 2% of 360,000 active; in the data active = inhibition above about 50%
Shn3 inh set2 = Schnurri-3 reporter inhibition in Clone20 osteoblasts. 0.52% of 360,000 active. AID 588674. Clone20 osteoblast Shn3 3'UTR firefly luciferase, 24 h. inhibition, % at 12.5 µM;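 active = mean inhibition of at least 75% with every replicate also reaching 75%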;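 also: 0% = median of neutral control wells and 100% = pilot-screen positive control compound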
TRPM1 prom inh = reduces MITF-dependent TRPM1 promoter luciferase signal; 0.83% of 330,000 active; inhibition, % at 12.5 µM; SK-MEL-5 TRPM1 promoter luciferase, 24 h;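 active = mean inhibition across replicates of 60% or more, whatever share of single replicates reaches that level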
EBV LMP1 NFkB = Epstein-Barr LMP1 NF-kappaB reporter inhibition | 0.69% of 350,000 active | LMP1-induced NF-kappaB luciferase reporter cells, luminescence | inhibition, % at 12.5 µM; in the data active = inhibition above about 41%;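 also: 0% = neutral control wells and 100% = reference inhibitor control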
Mdm2 MdmX conf = Mdm2/MdmX (human) interaction inhibition, confirmed; shares compounds with HIF-2a inh; 99% of 740 active; inhibition, % at 8 µM; AID 504601; SaOS-2 split-luciferase Mdm2/MdmX complementation, luminescence;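 active = mean inhibition of the luminescence signal across two replicates at or above 26 percent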
HIF-2a conf = confirmation of HIF-2a inhibitors | shares compounds with HIF-2a inh | 786-0 RCC cells, HIF-2a luciferase reporter luminescence, overnight | inhibition, % at 18.8 µM | 56% of 1,800 active | AID 651580;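 active = mean inhibition across four replicates of at least 40 percent at the single tested concentration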
HIF-1a cs = inhibits HIF-1a reporter, a counter-screen for HIF-2a inhibitors | shares compounds with HIF-2a inh | MiaPaCa-2 HIF-1a luciferase reporter, desferoxamine, overnight | inhibition, % at 18.8 µM | 72% of 1,800 active;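 active = mean inhibition of the reporter signal across four replicates at the single tested dose of 50% or more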
Active calls of the source: *; nt = no result shown. In the library only some 3.4% were active in any assay of this set; here they are far more common.

SMILES | HIF-2a inh | TROY NFkB inh | TWEAK-Fn14 inh | Shn3 inh set2 | TRPM1 prom inh | EBV LMP1 NFkB | HIF-2a conf | HIF-1a cs | others
CCC(C)NC(=O)CCC(=O)OC1O[C@H]2OC3(C)CC[C@H]4[C@H](C)CCC(C1C)C24OO3 (some centres undefined) | 16.7 | -1.3 | 36.4 | 67.4 | 30.4 | -17.8 | nt | nt
O=c1cccc2n1CC1CNCC2C1 (centres undefined) | 7.0 | -9.5 | 10.3 | -26.0 | 17.6 | -3.9 | nt | nt
CC1=CC2OC3CC4OC(=O)C=CC=CC(C(C)O)OCC(O)C(C)CC(=O)OCC2(CC1O)C4(C)C31CO1 (centres undefined) | 75.8* | 84.2* | 99.3* | 93.5* | 89.8* | 83.6* | 73.3* | 105.2*
COCC(C)OC(=O)c1c(N)n(Cc2ccco2)c2nc3ccccc3nc12 (centres undefined) | -34.1 | -8.6 | 16.1 | -18.8 | 13.9 | 0.9 | nt | nt
CC[C@@]1(O)C(=O)OCc2c1cc1n(c2=O)Cc2cc3c(NC(=O)CN)cccc3nc2-1 | 20.6 | 18.6 | -8.8 | 27.2 | 42.2 | 76.7* | nt | nt | Mdm2 MdmX conf=97.2*
Cc1[nH]c2ccc(OC(F)(F)F)cc2c1CCNCc1cccc([N+](=O)[O-])c1 | -26.3 | -8.3 | -0.1 | 44.4 | -12.7 | 1.2 | nt | nt
CC(C)C1CN1CC(O)Cn1ccnc1[N+](=O)[O-] (centres undefined) | 11.8 | 1.3 | 14.6 | -8.6 | nt | nt | nt | nt
CCCCCn1c(=O)c(C(=O)Nc2ncccc2C)c(O)c2ccccc21 | 5.0 | 29.5 | 6.1 | 12.3 | -0.7 | 11.8 | nt | nt
COC(=O)C12OCC34C(CC5C(C)=C(O)C(=O)CC5(C)C3C(O)C1O)OC(=O)C(OC(=O)/C=C(\C)C(C)C)C24 (centres undefined) | 75.2* | 84.7* | 94.8* | 98.8* | 84.6* | 95.4* | 68.9* | 105.7*
CCN1CCN(c2ccc(N)c(C)c2)CC1 | 7.0 | -8.3 | -13.6 | 4.3 | 3.9 | -14.6 | nt | nt
C[CH2][Hg][S]c1ccccc1C(=O)O | 97.4* | 25.1 | 92.2* | 98.3* | 95.1* | -12.6 | nt | nt | Mdm2 MdmX conf=102.2*
COC(=O)C(O)(c1ccc(NC(=S)NC(=O)c2ccc(Cl)cc2Cl)cc1)C(F)(F)F (centres undefined) | 13.9 | 47.4 | 33.5 | 20.3 | 6.6 | 0.7 | nt | nt
CCOC(=O)CNC(=O)N1Cc2cc(-c3ccc(OC)cc3)ccc2-n2nncc2C1 | 10.0 | 3.0 | -35.3 | -9.8 | nt | nt | nt | nt
Cc1c(C(c2ccc(Cl)cc2Cl)c2c(O)c3ccccc3oc2=O)c(=O)n(-c2ccccc2)n1C (centres undefined) | 13.4 | 9.8 | 1.7 | -2.4 | -0.7 | 1.2 | nt | nt
N#CC1=C(N)Oc2c(c(=O)sc3ccccc23)C1c1cccnc1 (centres undefined) | 18.6 | -29.3 | 14.9 | -48.8 | 16.7 | -2.0 | nt | nt
CNC(C)Cc1ccccc1Sc1ccc(O)cc1 (centres undefined) | 50.1* | 18.4 | -6.2 | 13.9 | -11.1 | -22.6 | -0.2 | 48.9
Cc1ccc(O)c(C(=O)c2cc(C(=O)NCc3ccccc3)c(=O)n(Cc3ccccc3)c2)c1 | 25.4 | 15.9 | 4.1 | 23.8 | -2.0 | -2.0 | nt | nt
COc1cc(/C=C/[N+](=O)[O-])ccc1O | 69.7* | 3.1 | -6.1 | 10.5 | 56.8 | 9.3 | 52.1* | 20.6
CCOC(=O)[C@]12Cc3cc(C)ccc3[C@H]1N(Cc1ccccc1)C(=O)c1ccccc12 | 17.3 | -2.6 | 20.8 | 6.7 | -1.1 | -16.1 | nt | nt
CN1CC2=CC(O)CC3Oc4c(O)ccc(c4[C@]23C)C1 (some centres undefined) | 0.1 | 3.3 | -12.0 | 14.3 | -3.7 | -3.1 | nt | nt
CCOP(=S)(OCC)SCCSCC | -0.8 | -17.7 | -5.7 | 5.7 | 4.6 | 4.1 | nt | nt
CC(C)Sc1nnc(OC(=O)N(C)C)n1-c1ccccc1 | 11.7 | 1.0 | -0.8 | -12.1 | -3.6 | 7.5 | nt | nt
NC(N)=N/N=C/c1cn(-c2ccccc2)nc1-c1cccs1 | -33.6 | -34.9 | 12.8 | 0.0 | 43.6 | 8.5 | nt | nt | Mdm2 MdmX conf=103.5*
O=Cc1cn(Cc2cccc([N+](=O)[O-])c2)c2ccccc12 | 45.7* | 68.3* | 27.9 | 34.4 | 23.6 | 88.6* | 63.0* | -8.4
CC(C)[C@H]1C(=O)O[C@H](C(C)C)C(=O)N(C)[C@@H](C(C)C)C(=O)O[C@H](C(C)C)C(=O)N(C)[C@@H](C(C)C)C(=O)O[C@H](C(C)C)C(=O)N1C | -62.8 | 56.2* | 55.9* | 89.8* | 77.5* | 56.3* | nt | nt | Mdm2 MdmX conf=93.7*
SMILES | HIF-2a inh | TROY NFkB inh | TWEAK-Fn14 inh | Shn3 inh set2 | TRPM1 prom inh | EBV LMP1 NFkB | HIF-2a conf | HIF-1a cs | others
CC1=CC2/C=C(\C)CCC(O)C(O)/C=C/C(=O)C23C(=O)NC(CC(C)C)C3C1C (centres undefined) | 92.5* | 60.5* | 93.1* | 98.6* | 97.2* | 13.4 | 99.2* | 102.0* | Mdm2 MdmX conf=103.0*
C[C@@H]1CN([C@@H](C)CO)C(=O)CCCn2nncc2CO[C@@H]1CN(C)C(=O)Oc1cccc2ccccc12 | -4.9 | -13.5 | 16.8 | 1.6 | nt | -0.7 | nt | nt
CN1CCN(c2nc3ccccc3o2)CC1 | -53.9 | -0.4 | 14.4 | -0.9 | -7.4 | -0.2 | nt | nt
COc1ccc(C(=O)N/N=C/C23CC[C@@H](O)CC2(O)CC[C@@H]2[C@@H]3CCC3(C)C(C4=CC(=O)OC4)CCC23O)cc1 (some centres undefined) | 12.6 | -6.2 | -12.1 | -1.4 | 41.3 | -8.7 | nt | nt
C[C@@H]1O[C@@H](O[C@@H]2C=C3CC[C@@H]4C(CC[C@]5(C)[C@@H](c6ccc(=O)oc6)CC[C@]45O)[C@@]3(C)CC2)[C@H](O)[C@H](O)[C@H]1O (some centres undefined) | 85.9* | 50.9* | 85.9* | 2.9 | 83.4* | 82.3* | 46.4* | 104.6*
Nc1cc(Cl)c2nonc2c1[N+](=O)[O-] | 93.8* | 69.7* | 57.7* | 94.8* | 93.1* | 0.4 | 97.5* | 103.1*
COc1cc2c(cc1O)C[C@H]1NCCc3cc4c(c-2c31)OCO4 | 50.3* | -11.9 | -1.4 | 4.4 | 22.6 | -2.3 | 35.4 | 104.0*
Oc1ccc(-[n+]2c(-c3ccccc3)cc(-c3ccccc3)cc2-c2ccccc2)cc1 | -21.7 | 62.1* | 87.2* | 21.6 | 83.6* | 31.9 | nt | nt | Mdm2 MdmX conf=101.7*
CCOC(=O)C1CCCN(c2ccc([N+](=O)[O-])c3nonc23)C1 (centres undefined) | 7.0 | 20.0 | 1.7 | -23.9 | -8.6 | -0.4 | nt | nt
COc1ccc2c(c1)[nH]c1c(C)nccc12 | 38.4* | 49.8 | 65.1* | 26.8 | 18.4 | 37.6 | 11.6 | 86.0*
Cc1nc2cc(-c3cccc(F)c3)nn2c(C)c1CCC(=O)N1CCC2(CC1)OCCO2 | 75.2* | -27.8 | -17.8 | 36.4 | 6.1 | -3.3 | 82.4* | 52.7*

From PubChem BioAssay
